Measurements as given in PubChem BioAssay AID1376 (SRMLSC, 2008).
The whole screen tested about 220,000 compounds, of which about 530 (0.24%) were called active. The sample holds actives, similar compounds and a random draw of the others, so the mix is not that of the screen. No stated cut-off is given here; in the data, active means inhibition above about 13%; inconclusive means no clear call, values can overlap the other calls; inactive means below that. Entries with a potency or affinity are not part of this list.

Each compound was assayed against Bifunctional protein GlmU (Mycobacterium tuberculosis (strain ATCC 25618 / H37Rv)) (UniProt P9WMN3) (assay: inhibition of mycobacterial GlmU enzyme – biochemical, glucosamine-1-phosphate acetyltransferase (AID 1376;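 further: 0% = complete reaction with vehicle and 100% = reaction without substrate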)). Conditions: M. tuberculosis GlmU acetyltransferase enzyme assay; active compounds read high;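 tested at 30 µM in the primary screen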.
Sequence of Bifunctional protein GlmU (Mycobacterium tuberculosis (strain ATCC 25618 / H37Rv)) (P9WMN3 whole entry, looked up): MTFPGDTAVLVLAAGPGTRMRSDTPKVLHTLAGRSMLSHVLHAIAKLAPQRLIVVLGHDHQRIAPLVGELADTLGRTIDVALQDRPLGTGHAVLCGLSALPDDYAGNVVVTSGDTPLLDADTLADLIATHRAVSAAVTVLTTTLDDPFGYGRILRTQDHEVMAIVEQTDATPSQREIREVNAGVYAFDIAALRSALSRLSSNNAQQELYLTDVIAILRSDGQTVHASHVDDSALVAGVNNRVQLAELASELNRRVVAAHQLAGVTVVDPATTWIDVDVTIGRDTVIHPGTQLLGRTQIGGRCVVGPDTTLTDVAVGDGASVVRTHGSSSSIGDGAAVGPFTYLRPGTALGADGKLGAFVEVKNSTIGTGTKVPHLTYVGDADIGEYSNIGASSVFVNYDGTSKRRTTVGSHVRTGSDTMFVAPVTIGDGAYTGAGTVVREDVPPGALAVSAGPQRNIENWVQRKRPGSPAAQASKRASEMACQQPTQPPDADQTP
In the case of `Cn1c(=O)[nH]c(=O)c2c1nc(SCCO)n2CC(O)COc1ccccc1` (stereo not drawn), the inhibition was 0.72% (inactive). For `CCOc1cccc(NC(=O)/C(C#N)=C\c2cccnc2)c1`, the inhibition was -1.75% (inactive). For `Cc1cc([N+](=O)[O-])ccc1N=Nc1c(N)[nH]n(-c2ccccc2)c1=O`, the inhibition was -3.05% (inactive). For `O=C(CNC(=O)c1ccc2c(c1)OCCO2)N/N=C/c1ccco1`, the inhibition was -1.55% (inactive). In the case of `Cn1c(=O)c([N+](=O)[O-])c(NCc2ccc3c(c2)OCO3)c2ccccc21`, the inhibition was 0.57% (inactive). `N#Cc1c(-n2cccc2)cccc1-n1cccc1` was tested, and the inhibition was 9.31% (inactive). With `Cc1cc(C)c2c(=O)n(CC(=O)Nc3cccc(Cl)c3C)sc2n1` the inhibition was 3.9% (inactive). With `Cc1ccc(C(=O)COC(=O)CNS(=O)(=O)c2ccccc2)cc1[N+](=O)[O-]` the inhibition was -0.84% (inactive). In the case of `Cc1nc(-c2ccccc2Cl)sc1C(=O)/C=C/N(C)C`, the inhibition was -0.01% (inactive). With `C=C(C)C(=O)Nc1cccc(C2=NOC3(C2)C[C@@H](C(N)=O)N(C(=O)CC(c2ccccc2)c2ccccc2)C3)c1` (stereo partly drawn) the inhibition was 14.4% (active). In the case of `CC1(C(=O)OCC(=O)Nc2ccc3ccccc3c2)CC1(Cl)Cl` (stereo not drawn), the inhibition was 0.98% (inactive). For `O=C(Cn1nc(-c2ccccc2)ccc1=O)N1CCC2(CC1)OCCO2`, the inhibition was -1.66% (inactive). For `Cc1cccc(CSc2nc3c(cc2C#N)CN(C)CC3)c1`, the inhibition was -4.03% (inactive). `COc1ccc(/C=C2\SC(=S)N(C(Cc3ccccc3)C(=O)O)C2=O)cc1` (stereo not drawn) was tested, and the inhibition was 1.51% (inactive). In the case of `COc1cc(/C=C2/SC(=Nc3ccc(O)cc3)NC2=O)ccc1O`, the inhibition was 35.3% (inactive). With `CCOC(=O)C1CCN(C(=O)Nc2ccc3nc(-c4ccco4)c(-c4ccco4)nc3c2)CC1` the inhibition was 11.1% (inactive). With `CC1CCc2c(sc3ncn(Cc4ccc(C(=O)O)cc4)c(=O)c23)C1` (stereo not drawn) the inhibition was -5.17% (inactive). With `CS(=O)(=O)C1=NSC2=NC(=O)/C(=C\c3ccc(-c4ccccc4)o3)C(=N)N21` the inhibition was -0.37% (inactive). `Cc1ccccc1-n1c(-c2ccoc2C)n[nH]c1=S` was tested, and the inhibition was 5.31% (inactive). For `COc1ccc(C=C2C(=O)c3ccccc3C2=O)cc1O`, the inhibition was 9.53% (inactive). In the case of `Cc1noc(NS(=O)(=O)c2ccc(N/C=C\C(=O)c3cccs3)cc2)c1C`, the inhibition was 13.3% (active). For `O=C1CN(c2ccc(Cl)cc2)C(=O)CN1NC(=S)Nc1ccc(Cl)cc1`, the inhibition was -0.02% (inactive). With `COc1ccc(/C=C2\SC(=O)N(CC(=O)NNC(=O)c3ccccc3O)C2=O)cc1` the inhibition was 6.62% (inactive). For `COc1ccc(NC(=O)C(c2ccccc2)c2ccccc2)cn1`, the inhibition was -4.39% (inactive). In the case of `O=C(O)C(Cc1ccccc1)N1C(=O)/C(=C/c2cccs2)SC1=S` (stereo not drawn), the inhibition was 17.4% (active). `N#Cc1c(Nc2ccccc2Cl)s[nH]c1=O` was tested, and the inhibition was 0.08% (inactive). In the case of `CC1Cc2ccccc2N1C(=O)C1CCCN(S(=O)(=O)c2cccc3cccnc23)C1` (stereo not drawn), the inhibition was -0.65% (inactive). `Cc1ccccc1CN1C(=O)CSc2ccc(C(=O)N3CCOCC3)cc21` was tested, and the inhibition was 0.57% (inactive). `Cc1nc2ccccc2cc1C(=O)N/N=C/c1cccc([N+](=O)[O-])c1` was tested, and the inhibition was 1.15% (inactive). For `COc1cccc(OC)c1C(=O)NC(=S)NNC(=O)[C@H]1C[C@@H]1c1ccccc1`, the inhibition was 3.93% (inactive). `COc1cc(C(Nc2ccc(S(=O)(=O)N3CCC(C)CC3)cc2)C(=O)NCC2CCCO2)cc(OC)c1OC` (stereo not drawn) was tested, and the inhibition was 0.15% (inactive). With `O=c1cc(-c2ccccc2Cl)oc2cccc(O)c12` the inhibition was 3.22% (inactive). With `CCOC(=O)c1sc(Nc2ccccc2Cl)nc1C` the inhibition was 1.72% (inactive). For `COC(=O)c1sc(N2C(=O)C(=O)/C(=C(/O)c3ccc(C)cc3)C2c2ccco2)nc1C` (stereo not drawn), the inhibition was -0.75% (inactive). With `Nc1ncnc(Nc2ccc(S(N)(=O)=O)cc2)n1` the inhibition was -0.83% (inactive). For `CC(C(=O)N=c1sc2ccccc2n1C)N1C(=O)C2CC=CCC2C1=O` (stereo not drawn), the inhibition was 13.6% (active). `O=C(CSCc1ccccc1F)NCc1ccc(F)cc1` was tested, and the inhibition was -1.92% (inactive). With `CC1(C)Cc2c(C#N)c(N)n(-c3ccccc3)c(=O)c2CO1` the inhibition was -3.12% (inactive). In the case of `COc1ccc(-n2cccc2/C=C2/NC(=O)N(c3cccc(Cl)c3)C2=O)cc1`, the inhibition was 1.07% (inactive). For `CCOc1ccc(NS(=O)(=O)c2ccc3[nH]c(=O)cc(C(=O)O)c3c2)cc1`, the inhibition was 5.18% (inactive). With `CC1=C(C(=O)Nc2ccccc2)C(c2cccs2)n2nnnc2N1` (stereo not drawn) the inhibition was -3.97% (inactive). For `Cc1nn(C(=O)Cn2ccc([N+](=O)[O-])n2)c(C)c1Br`, the inhibition was 17.6% (active). With `Cc1ccccc1NS(=O)(=O)c1ccc2c(c1)NC(=O)CO2` the inhibition was 13.3% (active). In the case of `CCNc1oc(-c2ccc(OC)cc2)nc1S(=O)(=O)c1ccc(Br)cc1`, the inhibition was -0.98% (inactive). In the case of `O=C(O)C(Cl)Cl`, the inhibition was 2.18% (inactive). For `O=c1cc(O)c2c(=O)n(-c3ccccc3)c3ccccc3c2o1`, the inhibition was 0.8% (inactive). For `CC(C)Cn1c(-c2csc(C(C)C)c2)n[nH]c1=S`, the inhibition was -2.74% (inactive). For `CC(C)C1Oc2cc3oc(=O)ccc3cc2C1=O` (stereo not drawn), the inhibition was 0.4% (inactive). `COC(=O)CSc1nc(N)c(C#N)c(-c2ccco2)c1C#N` was tested, and the inhibition was 21.7% (active). For `OC(CNCc1ccc2c(c1)OCO2)COc1ccc(F)cc1` (stereo not drawn), the inhibition was -6.96% (inactive). In the case of `C/C(=N/NS(=O)(=O)c1ccc(C)cc1)[C@H]1C[C@@H]1c1ccccc1`, the inhibition was 1.42% (inactive). In the case of `COc1cc(/C=C(\C#N)C(=O)NCC2CCCO2)ccc1OCC(=O)O` (stereo not drawn), the inhibition was -0.12% (inactive). With `O=C(c1ccc([N+](=O)[O-])cc1[N+](=O)[O-])N1CCCC1` the inhibition was 2.34% (inactive). In the case of `CCCOC(=O)CSc1nc(N)c(C#N)c(-c2ccco2)c1C#N`, the inhibition was 2.41% (inactive). `COc1cccc(N=Nc2c(=O)[nH]n3c(=O)c4c([nH]c23)CCC4)c1` was tested, and the inhibition was 5.17% (inactive). `CC(=O)Nc1cccc(NC(=O)c2ccc([N+](=O)[O-])cc2Cl)c1` was tested, and the inhibition was -7.61% (inactive). In the case of `O=C(Nc1nnc(-c2ccccc2)o1)NC1CCCCC1`, the inhibition was 0.77% (inactive). For `COc1cc(/C=C2/C(=N)N3C(c4ccccc4)=CSC3=NC2=O)ccc1OCC(=O)O`, the inhibition was 14.6% (active). For `CCS(=O)(=O)Nc1cccc(-c2nc3cccnc3s2)c1`, the inhibition was 14.4% (active). For `N#Cc1ccccc1OCC(=O)C1CC1`, the inhibition was 5.73% (inactive). For `Cc1ccc(C(C)C)c(OCC(=O)c2c(O)c3ccccc3oc2=O)c1`, the inhibition was 4.14% (inactive). For `Cc1nnsc1C(=O)Nc1ccc(Cl)cc1`, the inhibition was 5.53% (inactive). In the case of `O=c1/c(=C/c2ccccn2)sc2nc3ccccc3n12`, the inhibition was 3.31% (inactive). For `CCc1nc(SCC(=O)N2CC(=O)Nc3ccccc32)c2c(C)c(C)sc2n1`, the inhibition was 14.6% (active). In the case of `CCC(=O)Nc1sc(C(=O)Nc2ccccc2OC)c(C)c1C(=O)OC`, the inhibition was 7.34% (inactive). `Cc1cc(C)n(-c2cc(N3CCN(S(=O)(=O)c4ccc(Cl)cc4)CC3)ccc2[N+](=O)[O-])n1` was tested, and the inhibition was 5.84% (inactive). `CCSc1ccccc1C(=O)NC1CCCCC1` was tested, and the inhibition was 2.94% (inactive). `O=C(COC(=O)c1ccc(S(=O)(=O)N2CCCC2)cc1)Nc1ccc(N2CCOCC2)cc1` was tested, and the inhibition was -1.26% (inactive). `Cc1cccc(-n2c(-c3ccco3)nc3ccccc3c2=O)n1` was tested, and the inhibition was -2% (inactive). `CCOc1ccc(N2C(=O)c3cccnc3C2Nc2ccc(C)c(C)c2)cc1` (stereo not drawn) was tested, and the inhibition was -5.6% (inactive). `CCn1c(-c2ccc(N)cc2)nc2ccccc21` was tested, and the inhibition was 4.62% (inactive). For `CCOC(=O)C1CCN(c2cc(C)nc3cc(-c4cccc(F)c4)nn23)CC1`, the inhibition was 0.46% (inactive). With `CN1CCN(C(=S)NC(=O)c2ccc(Br)cc2)CC1` the inhibition was -2.25% (inactive). `O=C(c1ccccc1)c1ccccc1C(=O)N1CCN(C(=O)c2ccccc2)CC1` was tested, and the inhibition was -3.19% (inactive). For `C/C(=N\NC(=O)NC1CCCCC1)C1CCCCC1`, the inhibition was 5.48% (inactive). With `CCOc1ccc(N2C(=O)CS/C2=C(\C(Cl)=C(Cl)Cl)[N+](=O)[O-])cc1` the inhibition was 7.22% (inactive). With `CC(=O)N1CCC(Nc2ccc(C)cc2)CC1` the inhibition was 14% (active). For `COc1ccc2c(c1)c(C(=O)CN1CCOCC1)c(C)n2C`, the inhibition was 5.7% (inactive). For `Cc1sc2nc(SCC(=O)NCCO)n(C)c(=O)c2c1C`, the inhibition was 3.09% (inactive). `COC(=O)C(C(=O)OC)c1ncccc1[N+](=O)[O-]` was tested, and the inhibition was 3.41% (inactive). In the case of `N#C/C(=C\c1ccc[nH]1)C(=O)NCC1CCCO1` (stereo not drawn), the inhibition was 2.87% (inactive). `Cc1cc(/C=C2\C(=O)NC(=O)N(c3ccc(F)cc3)C2=O)c(C)n1-c1cccc(C(=O)O)c1` was tested, and the inhibition was 2.99% (inactive). In the case of `C=CC1CN2CCC1CC2c1[nH]c2ccccc2c1CCO` (stereo not drawn), the inhibition was -1.33% (inactive). For `O=C(N/N=C/c1cccn1-c1cccc(C(=O)O)c1)Nc1ccccc1`, the inhibition was 7.06% (inactive). For `CCc1nc(-c2ccccc2)c2ccccn12`, the inhibition was 0.63% (inactive). `O=C1NC(=O)N(c2cccc(Cl)c2)C(=O)/C1=C\c1ccc(Sc2nc3ccccc3[nH]2)o1` was tested, and the inhibition was 22.4% (inactive). With `O=C1CC2(CCCCC2)Oc2ccc(Cl)cc21` the inhibition was -3.86% (inactive). In the case of `CCOC(=O)c1nc(NCc2ccccc2C)c2ccccc2n1`, the inhibition was -3.26% (inactive). `O=C(Nc1ccc2nc(-c3ccco3)c(-c3ccco3)nc2c1)N1CCN(c2ccccn2)CC1` was tested, and the inhibition was 12.6% (inactive). With `COc1cccc(C2/C(=C(\O)c3ccc4c(c3)OCO4)C(=O)C(=O)N2CCN(C)C)c1OC` (stereo not drawn) the inhibition was 1.43% (inactive). In the case of `Oc1ccc(N=Nc2c(O)ccc3ccccc23)cc1`, the inhibition was 0.98% (inactive). With `Cc1ccccc1Nc1nc(N)nc(COC(=O)c2cccn2C)n1` the inhibition was 2.68% (inactive). In the case of `Cc1cc(N2CCN(C(=O)c3ccco3)CC2)n2nc(C)c(-c3ccccc3)c2n1`, the inhibition was 3.95% (inactive). With `COc1ccc(/C=N/NC(=O)CCN2CCCCC2c2cccnc2)cc1Cn1cc([N+](=O)[O-])cn1` (stereo not drawn) the inhibition was 12.8% (active). With `CCOc1ccc(NC(=O)Cn2sc3nc(C)cc(C)c3c2=O)cc1` the inhibition was 14.9% (active). For `COCCCNc1nc(SCc2ccccc2)nc2sc3c(c12)CCC3`, the inhibition was 12.8% (active). With `Cc1cc(C)c(S(=O)(=O)Nn2cnnc2)c(C)c1` the inhibition was -3.71% (inactive). With `Cc1nn(Cc2c(Cl)cccc2Cl)c(C)c1NC(=O)CCCn1nc([N+](=O)[O-])c(Cl)c1C` the inhibition was 0.47% (inactive).
